The values below come from PubChem BioAssay AID540259 (Broad Institute, 2011).

Results with a measured potency or affinity are listed apart. Calls of active or inactive are those of the source.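 The calls were made as follows: active = cell killing, meaning signal decrease, with fitted half-maximal dose at or below ten times the top valid tested dose; inconclusive = poor fit, or flat curve with 30 to 70% signal loss; inactive = the rest.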

This experiment can be described thus: ATP-based viability loss in HeLa cells – cell-based, CellTiter-Glo luminescence, cherry-pick samples, cytotoxicity control for MITF activator project, dose response (AID 540259). Particulars: 24 h; series mostly up to 35 µM.
In the case of `Cc1cccc(-c2noc(Cc3ccccc3)n2)c1`, the outcome was inactive.

Take `COC(=O)Cc1ccc(OCc2ccc(Cl)nc2)cc1`: the result was inactive.

Turning to `COc1ccc(NC(=O)c2ccc3c(c2)OCO3)cc1Cl`, the result was inactive.

For `Cc1cccc(NC(=O)c2onc3c2CCCC3)c1C`, the result was inactive.

As for `Cc1cccc(NC(=O)c2sc3nc(N)c(C#N)cc3c2N)c1`, the result was inactive.

On to `O=C(NOCc1ccccc1)OCc1ccccc1`, for which the result was inactive.

In the case of `CSc1cccc(NC(=O)c2cnn3ccccc23)c1`, the call was inactive.

With `Cc1ccsc1C(=O)OCc1nnc(-c2ccccc2)o1`, the compound was called inactive.

With `CC1CCN(C(=O)Nc2ccc3nsnc3c2)CC1`, the compound was classed as inactive.

Regarding `C=CCNc1nc(-c2ccc(Cl)cc2)cs1`, the result was inactive.

Regarding `CC(=O)N(c1ccccc1)c1nnc(-c2cnc(C)cn2)s1`, the compound was called inactive.

Regarding `CCC(=O)Nc1sc(C(=O)Nc2ccccc2F)c(C)c1C(=O)OC`, the compound was called inactive.

Turning to `N#Cc1ccsc1NC(=O)CCc1ccccc1`, the call was inactive.

Regarding `Nc1ccc(-c2nnc(-c3ccc(N)cc3)o2)cc1`, the outcome was inactive.

On to `N#C/C(C(=O)N1CCCCC1)=C1\Nc2ccccc2S1`, for which the outcome was inactive.

For the compound `Cc1ccc(N2C(=O)S/C(=C/c3cn(C)c4ccccc34)C2=O)cc1`, the call was inactive.

`Cc1ccn2cc(-c3cccc(NS(C)(=O)=O)c3)nc2c1`: the call was inactive.

For the compound `O=c1nc(/C=C/c2ccc(O)c(O)c2)oc2ccccc12`, the result was inactive.

Turning to `Clc1ccc(SCc2cn3ccccc3n2)cc1`, the result was inactive.

In the case of `Cc1ccc(/C=N/N2C(=O)c3ccccc3NC2c2ccc(C)cc2)cc1` (stereo unspecified), the outcome was inactive.

`CN1CCN(/N=C/c2ccc(Br)cc2)CC1`: the compound was called inactive.

Turning to `Cc1cc(NC(=O)c2ccc(Cl)cc2)no1`, the result was inactive.

On to `COC(=O)Cn1c(=NC(=O)c2ccc(Cl)s2)sc2cc(C)ccc21`, for which the compound was called inactive.

For the compound `Nc1ccc(Oc2cc(N)cc(Oc3ccccc3)c2)cc1`, the compound was called inactive.

Take `O=C(Nc1ccccc1)Nc1ccc2nnsc2c1`: the call was inactive.

For the compound `COC(=O)c1ccc(-c2ccc(Cl)cc2)nc1C`, the outcome was inactive.

Take `CCN(CC)S(=O)(=O)c1cc(C(=O)Nc2cc(C)[nH]n2)ccc1Cl`: the result was inactive.

Consider `C=CCn1cnc2c(nnn2-c2ccc(C)c(C)c2)c1=O`, for which the outcome was inactive.

For the compound `O=C(NC1=NCCS1)c1ccc(Cl)s1`, the compound was called inactive.

For `CCS(=O)(=O)Nc1ccc(C(=O)NCCSc2ccccc2)cc1`, the call was inactive.

With `CC(=O)N1N=C(c2ccc(C)cc2)OC1c1ccc(Br)cc1` (stereo unspecified), the outcome was inactive.

On to `c1ccc2c(c1)NC1(CCCC1)n1c-2nc2ccccc21`, for which the call was inactive.

As to `COc1ccc(Oc2ncnc3sccc23)cc1`, the call was inactive.

As to `Cc1ccc(NC(=O)CCCc2ccccc2)nc1`, the compound was classed as inactive.

Consider `Cc1nc(-c2ccc(NC(=O)c3ccccc3Br)cc2)cs1`, for which the compound was classed as inactive.

Take `Cc1ccc2c(CN3CCC(C)CC3)cc(=O)oc2c1C`: the compound was classed as inactive.
